Measurements: PubChem BioAssay (NCI)
Compounds without any hit were thinned out: in the full panel of roughly 83,000, 20% have a hit.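 For each line, cells grew in 96-well plates with the test compound present at a single concentration for 48 hours.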 Unmarked numbers belong to inactive results. The source made the active and inactive calls. Rule for the calls: active = growth percent below 10; inactive = the rest.

System: SF-268 CNS
Test: NCI-60 one-dose screen, 48 h (100 = growth as untreated, 0 = no growth, -100 = all killed)
Conditions: 10 µM unless noted

SMILES	growth
c1cnc2[nH]cc(-c3csc(-c4cn(CCCCN5CCCCC5)c5ccccc45)n3)c2c1	86.1%
COc1ccc(NC([Se])=NC23CC4CC(CC(C4)C2)C3)cc1	38.5%
Clc1cccc(Cl)c1Cl	97.5%
C[C@]12CCc3sc(-c4ccccc4O)nc3C1=CC[C@@H]1[C@@H]2CC[C@]2(C)C(=O)CC[C@@H]12	100%
O=C(CC1(O)C(=O)Nc2ccccc21)c1ccc(C(=O)NCC2CCC3(CC2)OOC2(CCCCC2)OO3)cc1 (stereo unspecified)	82%
CCCOC(=O)N[C@H]1CCc2c(Br)c(OC)c(OC)c(OC)c2-c2ccc(SC)c(=O)cc21	17.8%
Cc1cc(C)c(CBr)c(C)c1	105%

System: SF-295 CNS
Test: as above
Conditions: 10 µM unless noted

SMILES	growth
CCCC[C@H](NC(=O)[C@H]1CCCN1C)C(=O)N(C)[C@H](C[C@@H](OC(C)=O)c1nc(C(=O)N[C@@H](Cc2ccccc2)C[C@H](C)C(=O)OCC)cs1)C(C)C	13.3%
COc1ccc2c(c1)c(-c1nc(-c3c[nH]c4ncccc34)cs1)cn2CCCCN1CCCCC1	-64.9% (active)
COC(=O)[C@H](Cc1ccccc1)NC(=O)c1csc([C@@H](C[C@H](C(C)C)N(C)C(=O)[C@@H](NC(=O)[C@H]2CCCN2C)C2CC2)OC(C)=O)n1	-4.82% (active)
C[C@]12CC[C@H]3[C@@H](CC[C@]4(O)C[C@@H](O[C@@H]5O[C@H](CO)[C@@H](O[C@@H]6OC[C@@H](O)[C@H](O)[C@H]6O)[C@H](O)[C@H]5O)CC[C@]34C=O)[C@@]1(O)CC[C@@H]2C1=CC(=O)OC1	8.52% (active)
